HepG2 viability – counter-screen for TGF-b inhibitors: cytotoxicity in HepG2 cells | AID 588856 | Potency, µM (doses to about 46.1 µM), inactives show at the highest dose activity change, negative = cytotoxicity, usual class: cytotoxic | HepG2 CAGA-GFP viability, ATP luminescence, 18 h | 410,000 tested, 0.76% active
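CellTiter-Glo luminescence gave cytotoxicity after 18 hours at 37 degrees C. The cells were HepG2 CAGA-GFP in 1% FBS DMEM, stimulated with 500 pg/mL TGF-beta after compound addition. %Activity was normalised to no-cell wells (complete cell-killing) and DMSO (no toxicity), and curves were fitted and classified.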
TGFb SMAD3 inh – inhibitors of TGF-b signaling; 410,000 tested, 1.2% active; Potency, µM (top dose mostly 46.1 µM), inactives show top-dose activity, negative = inhibition, usual class: inhibitors; AID 588855; HepG2 CAGA-GFP TGF-b/SMAD3 reporter, GFP fluorescence, 18 h; TGF-beta stimulated, 500 pg/mL final; also: % is scaled to controls: 0 for no effect and ±100 for the full control effect; nearly all actives have a fitted effect of over 65% in size
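HEPG2 CAGA-GFP, 1000 cells/well; 2 h settle, 37 C; cpd via pin tool; TGF-b 500 pg/mL final; 18 h, 37 C; GFP imaging ex488/em500-530; %Activity normalised to -TGF-b and +DMSO controls; CRC fit, curve class.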
S2 tox – cell viability loss in ATXN counter-screen; 400,000 tested, 0.49% active; Potency, µM (doses to about 56.7 µM), most hits filed as cytotoxic; S2 cells (HEK-293 line with an ATXN2-luciferase reporter) viability, CellTiter-Fluor protease fluorescence, 24 h; AID 651635; also: nearly all actives have a fitted effect of over 40% in size
GLP-1R agonist – agonists of human GLP-1 receptor; P43220; HEK293 GLP-1R CRE-luciferase, luminescence, 4-6 h; cells express a hypersensitive GLP-1R form; Potency, µM (titrated, usually from 45.6 µM), inactives show at the highest dose activation, actives largely listed as activators; 380,000 tested, 0.007% active; AID 624172; also: % of control where 0% means no effect
Target sequence (P43220 whole entry, looked up): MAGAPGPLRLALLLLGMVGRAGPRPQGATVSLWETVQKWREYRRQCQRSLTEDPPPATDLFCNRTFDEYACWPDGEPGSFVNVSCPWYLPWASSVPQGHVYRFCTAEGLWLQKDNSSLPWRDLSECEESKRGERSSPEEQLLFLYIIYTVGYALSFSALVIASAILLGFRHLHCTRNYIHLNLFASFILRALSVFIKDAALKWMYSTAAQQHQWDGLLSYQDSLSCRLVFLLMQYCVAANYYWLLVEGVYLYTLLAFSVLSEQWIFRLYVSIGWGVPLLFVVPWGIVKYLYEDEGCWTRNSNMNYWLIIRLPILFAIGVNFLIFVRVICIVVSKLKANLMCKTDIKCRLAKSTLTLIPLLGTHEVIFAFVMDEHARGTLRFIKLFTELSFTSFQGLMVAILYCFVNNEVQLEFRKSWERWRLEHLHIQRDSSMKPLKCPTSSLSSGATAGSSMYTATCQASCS
ATXN2 expr inh – reduces ATXN2 reporter expression in HEK-293 cells. HEK-293 ATXN2-luciferase reporter, luminescence, 24 h. Potency, µM (titrated, usually from 57 µM), for inactives: at the highest dose activity change, negative = inhibition, hits mostly inhibitors. 360,000 tested, 0.72% active; also: % is scaled to controls: 0 for no effect and ±100 for the full control effect; nearly all actives have a fitted effect of over 55% in size
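ATXN2-luciferase reporter cells (luciferase flanked by upstream and downstream ATXN2 gene portions) were treated 24 h at 37 °C with compounds at up to 57 uM. SteadyGlo luminescence gave expression; GF-AFC fluorescence gave viability.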
GLP1R inv ag – GLP-1 receptor (human) inverse agonism | P43220 | HEK293 GLP-1R CRE-luciferase, luminescence, 24 h; GLP-1R form is constitutively active | Potency, µM (highest dose often 38.3 µM), without a hit: at the highest dose activity change, negative = inhibition, actives largely listed as inhibitors | 410,000 tested, 1.6% active | AID 624417; also: % is scaled to controls: 0 for no effect and ±100 for the full control effect; nearly all actives have a fitted effect of over 55% in size
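Using stably transfected HEK293 (constitutively active GLP-1R, cAMP-luciferase reporter), compounds were incubated 24 hr and luciferase measured by luminescence.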
An asterisk follows results filed as active; i = inactive; u = inconclusive; x = not tested or not shown. The list is not random: actives were taken first. Their share in the collection is about 3.7%. Calls follow the shape of the dose curve; as a rule, active = well fitted curve in the direction sought with a large enough effect; inconclusive = small, poorly fitted or top-dose-only effect, or another doubt; inactive = no such curve, though single readings can be large; an effect the other way counts as inactive or inconclusive. Potency is read from the fitted curve at half-maximal effect.

SMILES	HepG2 viability	TGFb SMAD3 inh	S2 tox	GLP-1R agonist	ATXN2 expr inh	GLP1R inv ag
CCCN(CCC)c1nc2ccccc2nc1C(C#N)C(=O)OC(C)COC (stereo not given)	7.6%	u	i	16.7%	-3.4%	10µM*
OC1CC2CCC(C1)N2CCCN1c2ccccc2Sc2ccc(Cl)cc21 (stereo not given)	22.4µM*	u	15.8µM*	8.7%	11.2µM*	2.82µM*
O=C(C[C@H]1C/C=C\C[C@@H](Cc2ccc(F)cc2)C(=O)O[C@H](c2ccccc2)CNC1=O)NCCO	12.6µM*	-13.1%	i	2.5%	11.5%	15.1%
COCC1CCCN(Cc2ccc3c(c2)CN(C(=O)c2ccc(-c4ccc(C)o4)cc2)CCO3)C1 (stereo not given)	x	x	i	x	x	x
COc1ccc([C@H]2C[C@H](n3cc(COC(=O)c4ccccc4)nn3)[C@@H](O)CN2CC2CCCCC2)cc1	-1.5%	8.0%	i	2.1%	4.1%	-26.5%
COc1ccc(C2NC(c3ccc(OC)cc3)C(C)C(=O)C2C)cc1 (stereo not given)	-3.0%	0.0%	i	14.0%	6.8%	u
Nc1ccc(/C=C/C(=O)c2cccs2)cc1	-8.9%	0.3%	x	10.1%	84.8%	18.6%
CCOc1ccccc1NC(=O)CSc1nc2c(c(=O)[nH]1)CCC2	1.3%	3.0%	i	x	10.8%	-3.8%
CCOC(=O)/C(=N\Nc1ccccc1Cl)N1CC(C)OC(C)C1 (stereo not given)	-33.7%	14.7%	i	21.3%	5.2%	5.01µM*
COC(=O)CC1(C(=O)OC)Oc2ccc(Br)cc2C(=O)N1c1cccc(Cl)c1Cl (stereo not given)	-16.0%	u	u	3.6%	-38.1%	u
CCc1cc(-c2[nH]ncc2-c2ccc([N+](=O)[O-])cc2)c(O)cc1OC	-62.6%	12.6µM*	i	18.1%	-5.2%	u
COc1ccc(C2=NN(C(=O)COc3ncnc4ccccc34)C(c3ccco3)C2)cc1 (stereo not given)	-6.6%	-13.5%	i	32.5%	6.8%	2.8%
Cc1cccc(Cn2c(=O)n3nc(-c4ccccc4)nc3c3ccccc32)c1	2.7%	u	i	4.6%	0.2%	-16.5%
COc1ccc(OC)c(CNc2ncnc3c2nc2n3CCCC2)c1	2.1%	-12.1%	x	x	x	u
Cc1ccccc1S(=O)Cc1ccc(C(=O)N2CCN(c3cccc(C)c3C)CC2)o1 (stereo not given)	-43.2%	x	x	x	x	1.12µM*
CCC(c1nnnn1C1CCCC1)N(Cc1cccs1)Cc1cc2cc(C)ccc2[nH]c1=O (stereo not given)	-10.2%	2.9%	u	12.6%	31.6µM*	u
Cc1cnc(-n2ncc(C(=O)NCC(C)(C)N3CCOCC3)c2C)nc1-c1cccs1	x	x	i	x	x	x
C[C@@]12CCC[C@H]1[C@@H]1CC[C@H]3C[C@@H](O)CC[C@]3(C)[C@H]1CC2	x	x	25.1µM*	3.8%	12.1%	x
Cc1ccc(C)c(NC(=S)NC(NC(=O)Cc2cccc3ccccc23)C(Cl)(Cl)Cl)c1 (stereo not given)	2.82µM*	3.55µM*	15.8µM*	-36.4%	17.8µM*	u
C=C1C(=O)[C@]23C[C@H]1CCC2[C@]1(C)C(=O)CC[C@@](C)(C(=O)O)C1C[C@@H]3O (stereo not given in full)	-86.9%	u	12.6µM*	-2.9%	8.91µM*	u
COc1cccc(CN2CCN(Cc3cccc(Oc4ccccc4)c3)CC2)c1OC	-11.7%	0.0%	i	-2.2%	-23.6%	6.31µM*
